This is one part of a sample in which hits are shown more often than they occur.
Pf Dd2 inh – inhibitors of Plasmodium falciparum Dd2 growth. P. falciparum Dd2 growth, SYBR Green, 72 h. Potency, µM (top dose mostly 28.9 µM), inactives show at the top dose activity, negative = inhibition, most hits filed as inhibitors. AID 1347417. 120,000 compounds, 4.3% hits; active = well fitted inhibition curve with a large enough effect;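 also: plate controls were DMSO vehicle for no effect and reference drug for full effect; nearly all actives have a fitted effect of over 65% in size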
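Infected erythrocytes (Dd2, 0.3% parasitemia, 2.5% hematocrit final) are added to compound in RPMI-1640/Albumax II medium, grown 72 h at 37C in low oxygen, then lysed with saponin/Triton-X containing SYBR Green and read by fluorescence.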
Active calls of the source: *; [ ] = dose if it differs, or a comment. Potency is read from the fitted curve at half-maximal effect.

O=C1NCCCCCN(C(=O)c2cccs2)[C@H]2CCCC[C@@H]12 was read as Pf Dd2 inh 1.6%.
CC(C)CCN1CCC2(CC1)C(=NC1CCCCC1)NC(=O)N2c1cccnc1 was read as Pf Dd2 inh 11.9%.
For COc1ccc(C(=O)N2CCc3nc(C(C)C)nc(-c4ccc(O)cc4)c3C2)cc1 the results were Pf Dd2 inh 8.91µM*.
CCN1CCN(c2cc3c(cc2F)c(=O)c(S(=O)(=O)c2ccccc2)cn3C)CC1 was read as Pf Dd2 inh -5.2%.
Screening CCc1nc(-c2c3n(c(=O)n(CC(=O)Nc4cccc(Cl)c4)c2=O)CCCCC3)no1 returned Pf Dd2 inh -3.5%.
`CN1C(=O)C(CC(=O)NC2CC2)=C2CCCCC21` (stereo not drawn) gave Pf Dd2 inh -11.9%.
O=C1NC(=NC2CCCCC2)C2(CCN(CC3CCCCC3)C2)N1c1cc(F)cc(F)c1 (stereo not drawn) was read as Pf Dd2 inh 5.01µM*.
For COc1ccc(N2CCN(C(=O)CN3CCSc4ccccc43)CC2)cc1 the results were Pf Dd2 inh 7.0%.
`Cc1nn(C)cc1C(=O)N(Cc1cccc(Cl)c1)CC(C)C` gave Pf Dd2 inh -11.7%.
`CC(C)c1nc2c(c(-c3ccc(O)cc3)n1)CN(C(=O)c1cccc(Cl)c1)CC2` gave Pf Dd2 inh 4.47µM*.
O=C(CCC1CCCN(S(=O)(=O)c2ccccc2F)C1)NC1CCS(=O)(=O)C1 (stereo not drawn) was read as Pf Dd2 inh 4.8%.
For CN(C)C[C@@H]1CN(c2ncccn2)C[C@H]1NS(=O)(=O)c1cccnc1 the results were Pf Dd2 inh inactive.
Cc1cccc(C(=O)N2CCCCCNC(=O)CC2c2ccccc2)c1 (stereo not drawn) was read as Pf Dd2 inh -6.3%.
Screening O=C(NCc1ccc(C(F)(F)F)cc1)C1CN(c2ccc(Cl)cc2)C(=O)N1 (stereo not drawn) returned Pf Dd2 inh -7.4%.
For CCC(=O)N1CCc2cc(CNS(=O)(=O)c3cccs3)ccc21 the results were Pf Dd2 inh -8.9%.
Screening COc1ccc(Cl)cc1S(=O)(=O)N1CCC(OC2CCN(C)CC2)CC1 returned Pf Dd2 inh 3.16µM*.
`CN(C)C(C(=O)N1CCN(c2ncccc2C#N)CC1)c1cccc(F)c1` (stereo not drawn) gave Pf Dd2 inh -20.3%.
`COc1ccc(CNC(=O)O[C@H]2COCCN(c3nc4ccccc4s3)C2)cc1` gave Pf Dd2 inh inactive.
Screening O=C1NCc2ccccc2CC12CCCN2Cc1cc(O)cc(O)c1 (stereo not drawn) returned Pf Dd2 inh 4.4%.
`COc1ccccc1C(=O)N1CCCC(CN2CCC(C)CC2)CC1` (stereo not drawn) gave Pf Dd2 inh inactive.
For CCNc1sc(S(C)(=O)=O)nc1S(=O)(=O)c1ccc(C)cc1 the results were Pf Dd2 inh 1.9%.
Screening COc1ccccc1CCN1CCC(CN(C)C(=O)CCc2ccccc2Cl)CC1 returned Pf Dd2 inh 8.91µM*.
COc1ccc(-c2nc(C)nc3c2CN(C(=O)c2ccc4c(c2)OCO4)CC3)cc1 was read as Pf Dd2 inh -12.1%.
COCCN1CCNc2nc(CNCc3cccc(Cl)c3)n(Cc3ccccc3)c2C1=O was read as Pf Dd2 inh inactive.
Cc1cnn(CCC(=O)N[C@@H]2COCC[C@H]2OCc2ccccn2)c1 was read as Pf Dd2 inh -12.9%.
COc1ccc2cc1Nc1ccc(cc1)C[C@H](NCc1cccc(C(=O)O)c1)C(=O)N(C)[C@H](C(=O)Nc1ccccc1OCc1ccccc1)C2 was read as Pf Dd2 inh 2µM*.
`COc1ccc(-n2cc(C(=O)NCCc3ccc(C)cc3)c3ccccc3c2=O)cc1` gave Pf Dd2 inh inactive.
Screening COC[C@H]1C[C@@H](NC(=O)c2ccc(OC)cc2)[C@H](O)[C@@H]1O returned Pf Dd2 inh 6.8%[44.1 µM].
For CCN1CCN(c2oc(-c3ccc(COc4ccccc4C)o3)nc2C#N)CC1 the results were Pf Dd2 inh -13.9%.
COc1ccc(F)c(CN2CCCC(O)(CN3CCC(CO)CC3)C2=O)c1 (stereo not drawn) was read as Pf Dd2 inh -18.9%.
Screening CC(NC(=O)Cc1ccc(N(Cc2ccccc2)C(=O)c2ccco2)cc1)c1ccccc1 (stereo not drawn) returned Pf Dd2 inh -10.7%.
Cc1cc(C(=O)N[C@H](C)c2onc(-c3cccnc3)c2C(=O)O)no1 was read as Pf Dd2 inh 9.1%[44.1 µM].
CC(C)N1CCC[C@H]1c1nc(-c2ccc(N3CCN(C)CC3)nc2)no1 was read as Pf Dd2 inh 10µM*.
COCCn1cnc2ccc(-c3ccnn3C)nc2c1=O was read as Pf Dd2 inh inactive.
For Cn1cc(CN2CCNc3cc(Nc4ccccc4)ncc3C2)cn1 the results were Pf Dd2 inh inactive.

Source: PubChem
